From PubChem BioAssay (Tox21) come the findings set out here.

Experiment [1] is described as follows: qHTS assay to identify aromatase inhibitors - cell viability counter screen (AID 743084).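 Note: cells stimulated with testosterone during compound exposure; nearly all actives have a fitted effect of over 55% in size.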 Note: potency is the fitted concentration of half-maximal effect.
Experiment [2] addresses Aryl hydrocarbon receptor (Homo sapiens) (UniProt P35869). Description: qHTS assay to identify small molecule that activate the aryl hydrocarbon receptor (AhR) signaling pathway (AID 743085).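 Note: HG2L7.5c1 human HepG2 liver cells with stably integrated DRE-driven firefly reporter; series mostly up to about 70 µM; nearly all actives have a fitted effect of over 15% in size.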 The method in brief: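 HepG2 cells (HG2L7.5c1) stably carrying a firefly luciferase reporter driven by 20 dioxin responsive elements were exposed to compound for 24 h at 37C after a 5 h settling period; luminescence rise (ONE-Glo) indicated activation.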
(In qHTS, concentration-response curves come from the screen itself.)

Experiment [3] is described as follows: qHTS assay to identify small molecule that activate the aryl hydrocarbon receptor (AhR) signaling pathway - cell viability counter screen (AID 743086). Note: nearly all actives have a fitted effect of over 45% in size. Note: potency is the fitted concentration of half-maximal effect. The method in brief:
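HepG2-AhR-luc (HG2L7.5c1) cells, 4000/well, were preincubated 5 h at 37C, exposed to compound in qHTS format for 24 hr at 37C, then given CellTiter-Fluor for 30 min; viability was read as fluorescence in the reporter wells.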

Experiment [4] concerns the target Peroxisome proliferator-activated receptor gamma (Homo sapiens) (UniProt P37231). Kind of experiment: qHTS assay to identify small molecule agonists of the peroxisome proliferator-activated receptor gamma (PPARg) signaling pathway (AID 743094; active = well fitted activation curve with a large enough effect in the signal ratio in the repeat runs, not every such curve was filed as active; the % refers to the signal ratio). The method in brief:
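Agonist activity was taken from a beta-lactamase reporter (FRET substrate, 1 h at room temperature) in HEK293H cells carrying a PPARg UAS-bla construct. Compounds in DMSO were incubated 17 h at 37C after a 5 h cell pre-incubation.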

Experiment [5] is described as follows: qHTS assay to identify small molecule phospholipidosis (PLD) inducers (AID 1259344; active = well fitted curve in the direction sought with a large enough effect; an effect the other way counts as inactive or inconclusive). An outline of the steps: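 After 4 h attachment on collagen I, HepG2 cells were dosed with compound alongside LipidTOX Red, kept 24 h at 37 C, fixed, and imaged for lamellar phospholipid pits.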
The target in experiment [6] is Nuclear receptor subfamily 1 group I member 2 (Rattus norvegicus) (UniProt Q9R1A7). Description: Rat pregnane X receptor (rPXR) activation by small molecules, qHTS assay (AID 1346983). Note: nearly all actives have a fitted effect of over 20% in size. Note: potency is the fitted concentration of half-maximal effect. Particulars: rPXR luciferase reporter cells, One-Glo luminescence, 24 h; max activation: hits give high values. The method in brief: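 Cell-based rPXR luciferase reporter assay, 2,000 cells per well, rested 5hr at 37 C before compound addition in DMSO, then 24 hr at 37 C. One-Glo reagent was added and luminescence read after 30 min at room temperature.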

Experiment [7] deals with Nuclear receptor subfamily 1 group I member 2 (Homo sapiens) (UniProt O75469). Kind of experiment: CYP3A4 induction through human pregnane X receptor (PXR) by small molecules, qHTS assay (AID 1346984). Note: nearly all actives have a fitted effect of over 40% in size. An outline of the steps: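 Read-out is luminescence after One-Glo addition, following a 3 hr, 37C incubation with Luciferin-IPA CYP3A4 substrate (3uM final). Before that, compounds were on DPX-2 cells (HepG2 co-transfected with PXR element plus CYP3A4-promoter luciferase) for 24 hr at 37C.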

The target is the same in experiment [8]. Description: Human pregnane X receptor (PXR) activation by small molecules, qHTS assay (AID 1346985). Note: nearly all actives have a fitted effect of over 40% in size. Note: potency is the fitted concentration of half-maximal effect. The method in brief:
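DPX-2 cells (HepG2 co-transfected with a PXR response element and a CYP3A4-promoter luciferase construct) were seeded at 2,000 per well, rested 5 hr at 37C, then exposed to DMSO-dissolved compounds for 24 hr. Activation was read as luciferase luminescence.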

Each structure is given as a SMILES string. Results filed as inconclusive are left out. A number with no mark means an inactive call. Calls of active or inactive are those of the source. Unless noted, calls come from the whole dose curve; as a rule, active = well fitted curve in the direction sought with a large enough effect in the repeat runs; inconclusive = weak or mixed curves; inactive = no such curve, though single readings can be large; an effect the other way counts as inactive or inconclusive. Positions of bridges follow the written chain, without caps; N, C: chain ends. Non-standard residues stand in square brackets, D forms with d. Residues, ends and D or L forms follow the SMILES beside them. *: point of attachment. X2 = CC[C@H](C)CCCCC(=O)*; Dab = NCC[C@H](N)C(=O)O
% is set by controls: 0 for no effect and ±100 for the full control effect.

Sequence of Peroxisome proliferator-activated receptor gamma (Homo sapiens) (P37231 whole entry, looked up): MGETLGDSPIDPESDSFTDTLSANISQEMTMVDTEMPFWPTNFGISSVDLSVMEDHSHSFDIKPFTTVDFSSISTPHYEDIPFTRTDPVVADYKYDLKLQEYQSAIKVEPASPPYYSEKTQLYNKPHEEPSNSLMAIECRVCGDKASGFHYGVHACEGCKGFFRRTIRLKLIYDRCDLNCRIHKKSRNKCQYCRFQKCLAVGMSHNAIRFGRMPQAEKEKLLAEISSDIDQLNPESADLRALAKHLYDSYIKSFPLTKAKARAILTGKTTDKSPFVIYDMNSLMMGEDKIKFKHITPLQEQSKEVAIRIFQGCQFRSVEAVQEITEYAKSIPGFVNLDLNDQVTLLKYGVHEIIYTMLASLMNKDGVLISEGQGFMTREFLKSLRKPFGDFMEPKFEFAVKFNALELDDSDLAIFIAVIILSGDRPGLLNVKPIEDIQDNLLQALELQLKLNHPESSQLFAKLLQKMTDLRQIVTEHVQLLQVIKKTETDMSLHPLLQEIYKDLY
Sequence of Aryl hydrocarbon receptor (Homo sapiens) (P35869 whole entry, looked up): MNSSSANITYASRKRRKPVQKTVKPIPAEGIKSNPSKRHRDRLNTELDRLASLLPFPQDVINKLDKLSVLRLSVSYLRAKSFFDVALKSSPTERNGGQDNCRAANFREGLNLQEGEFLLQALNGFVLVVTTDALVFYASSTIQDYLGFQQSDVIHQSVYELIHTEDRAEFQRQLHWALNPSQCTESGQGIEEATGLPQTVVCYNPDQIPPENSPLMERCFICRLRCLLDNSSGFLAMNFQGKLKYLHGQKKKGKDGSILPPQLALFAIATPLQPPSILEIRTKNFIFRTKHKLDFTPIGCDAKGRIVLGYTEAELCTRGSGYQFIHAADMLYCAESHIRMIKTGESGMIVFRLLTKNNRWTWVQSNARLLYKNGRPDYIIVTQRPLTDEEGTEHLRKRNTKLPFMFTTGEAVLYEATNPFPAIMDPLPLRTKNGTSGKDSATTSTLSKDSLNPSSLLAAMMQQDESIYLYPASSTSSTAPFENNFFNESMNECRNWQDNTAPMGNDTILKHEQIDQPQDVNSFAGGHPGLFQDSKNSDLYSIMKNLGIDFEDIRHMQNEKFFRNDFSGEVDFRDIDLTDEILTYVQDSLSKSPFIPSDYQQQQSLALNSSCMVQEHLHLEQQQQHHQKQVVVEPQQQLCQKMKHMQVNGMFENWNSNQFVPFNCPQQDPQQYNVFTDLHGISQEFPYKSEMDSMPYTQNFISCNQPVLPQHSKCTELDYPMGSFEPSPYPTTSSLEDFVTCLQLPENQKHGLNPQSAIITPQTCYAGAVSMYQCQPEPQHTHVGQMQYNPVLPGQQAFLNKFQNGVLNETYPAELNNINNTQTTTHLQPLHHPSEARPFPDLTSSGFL
Sequence of Nuclear receptor subfamily 1 group I member 2 (Rattus norvegicus) (Q9R1A7 whole entry, looked up): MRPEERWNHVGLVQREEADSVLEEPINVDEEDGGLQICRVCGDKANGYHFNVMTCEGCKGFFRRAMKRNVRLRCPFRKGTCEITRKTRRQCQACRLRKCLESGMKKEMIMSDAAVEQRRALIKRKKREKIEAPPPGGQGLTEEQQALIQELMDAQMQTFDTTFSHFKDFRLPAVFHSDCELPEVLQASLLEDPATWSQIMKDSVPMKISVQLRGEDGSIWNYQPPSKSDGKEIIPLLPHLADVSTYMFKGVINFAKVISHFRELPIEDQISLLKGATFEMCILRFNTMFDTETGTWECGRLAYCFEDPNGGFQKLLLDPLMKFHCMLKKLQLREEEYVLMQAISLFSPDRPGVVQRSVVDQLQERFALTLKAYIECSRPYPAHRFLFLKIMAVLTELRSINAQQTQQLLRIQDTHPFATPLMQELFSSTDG

`CCOC(=O)[C@@H](N)CS`: the Potency entry in experiment [1], in experiment [2], in experiment [3], in experiment [4], in experiment [5] and in experiment [7] was “inactive” in each case. In addition, the Potency result in experiment [8] is “inactive”. Besides, the max activation in experiment [6] is -2.02%.

With `FCOC(C(F)(F)F)C(F)(F)F`, the Potency entry in experiment [1], in experiment [2], in experiment [3], in experiment [4], in experiment [5] and in experiment [7] was “inactive” throughout. Besides, the Potency entry in experiment [8] is “inactive”. In addition, the max activation in experiment [6] is -0.275%.

As for `CC[C@H](C)CCCCC(=O)N[C@@H](CCN)C(=O)N[C@H](C(=O)N[C@@H](CCN)C(=O)N[C@H]1CCNC(=O)[C@@H]([C@H](C)O)NC(=O)[C@H](CCN)NC(=O)[C@H](CCN)NC(=O)[C@H](CC(C)C)NC(=O)[C@@H](CC(C)C)NC(=O)[C@H](CCN)NC1=O)[C@@H](C)O` (X2-[Dab]T[Dab][Dab][Dab][dL]L[Dab][Dab][dT]; lactam 4-C), the Potency result in experiment [1], in experiment [2], in experiment [3], in experiment [4], in experiment [5] and in experiment [7] was “inactive” throughout. The Potency result in experiment [8] is “inactive”. Further, the max activation in experiment [6] is -4.02%.

For the compound `CCCOc1cc(N)ccc1C(=O)OCCN(CC)CC`, the Potency entry in experiment [1], in experiment [2], in experiment [3], in experiment [4], in experiment [5] and in experiment [7] was “inactive” in each case. In addition, the Potency entry in experiment [8] is “inactive”. For the same compound, the max activation in experiment [6] was 2.87%.

As for `CO/N=C(\C(=O)N[C@@H]1C(=O)N2C(C(=O)O)=C(CSc3nnnn3C)CS[C@H]12)c1csc(N)n1`, the Potency entry in experiment [1], in experiment [2], in experiment [3], in experiment [4], in experiment [5] and in experiment [7] was “inactive” in each case. Also, the Potency entry in experiment [8] was “inactive”. Moreover, the max activation in experiment [6] is -3.46%.

Turning to `S=C=Nc1ccc(N=C=S)cc1`, the Potency entry in experiment [1], in experiment [2], in experiment [3], in experiment [4], in experiment [5] and in experiment [7] was “inactive” in each case. For the same compound, the Potency entry in experiment [8] is “inactive”. Moreover, in experiment [6], the max activation is -1.24%.

Turning to `Cc1nc(NS(=O)(=O)c2ccc(N)cc2)nc(C)c1Br`, the Potency entry in experiment [1], in experiment [2], in experiment [3], in experiment [4], in experiment [5] and in experiment [7] was “inactive” throughout. Moreover, the Potency entry in experiment [8] was “inactive”. In experiment [6], the max activation was -1.45%.

`C=CCSSSCC=C`: the Potency entry in experiment [1], in experiment [2], in experiment [3], in experiment [4], in experiment [5] and in experiment [7] was “inactive” throughout. Also, the Potency result in experiment [8] was “inactive”. In experiment [6], the max activation is 0.11%.

On to `C[C@H](O)[C@H](O)[C@H]1CNc2nc(N)[nH]c(=O)c2N1`, for which the Potency result in experiment [1], in experiment [2], in experiment [3], in experiment [4], in experiment [5] and in experiment [7] was “inactive” throughout. Moreover, the Potency result in experiment [8] is “inactive”. Further, the max activation in experiment [6] is -2.27%.

Take `CC(=O)OCC(=O)[C@@]12OC3(CCCC3)O[C@@H]1C[C@H]1[C@@H]3CCC4=CC(=O)C=C[C@]4(C)[C@@]3(F)[C@@H](O)C[C@@]12C`: the Potency result in experiment [1], in experiment [2], in experiment [3], in experiment [4], in experiment [5] and in experiment [7] was “inactive” each time. Further, the Potency in experiment [6] was 25.1 µM (active); in experiment [8], 14.1 µM (active).

For `CCCCCCCCCCCCCCCCCC(=O)OCC(C)O` (centres undefined), the figures for the Potency in experiment [1] and in experiment [3] were 18.8 µM (active) and 33.5 µM (active), respectively. Moreover, the Potency entry in experiment [2], in experiment [4], in experiment [5], in experiment [7] and in experiment [8] was “inactive” throughout. Also, the max activation in experiment [6] was -10.2%.

Take `Cc1ncc(C[n+]2csc(CCOP(=O)(O)OP(=O)(O)O)c2C)c(N)n1`: the Potency entry in experiment [1], in experiment [2], in experiment [3], in experiment [4], in experiment [5] and in experiment [7] was “inactive” throughout. In experiment [8], the Potency result was “inactive”. Also, the max activation in experiment [6] is -0.276%.

Turning to `CCCCCCCCCCCCCCCC(=O)OC[C@@H](O)[C@H]1OC[C@H](O)[C@H]1O`, the Potency result in experiment [1], in experiment [2], in experiment [3], in experiment [4], in experiment [5] and in experiment [7] was “inactive” throughout. Further, in experiment [8], the Potency result is “inactive”. In addition, in experiment [6], the max activation was 2.9%.

For the compound `C=CCCCCCCCCC(=O)OC`, the Potency result in experiment [1], in experiment [2], in experiment [3], in experiment [4], in experiment [5] and in experiment [7] was “inactive” each time. Also, the Potency entry in experiment [8] was “inactive”. The max activation in experiment [6] was -1.33%.

`O=C(O)CCC/C=C\C[C@@H]1[C@@H](/C=C/[C@@H](O)COc2cccc(C(F)(F)F)c2)[C@H](O)C[C@@H]1O`: the Potency entry in experiment [1], in experiment [3], in experiment [4], in experiment [5], in experiment [7] and in experiment [8] was “inactive” throughout. Further, the max activation in experiment [6] is -3.83%.

Consider `C=CCNC1=C2C[C@@H](C)C[C@H](OC)[C@H](O)[C@@H](C)/C=C(\C)[C@H](OC(N)=O)[C@@H](OC)/C=C\C=C(/C)C(=O)NC(=CC1=O)C2=O`, for which the Potency entry in experiment [2], in experiment [3], in experiment [5] and in experiment [7] was “inactive” throughout. The max activation in experiment [6] is -14.2%. The Potency in experiment [8] was 6.31 µM (active).

For `CCC(Oc1ccccc1)C(=O)N[C@@H]1C(=O)N2[C@@H]1SC(C)(C)[C@@H]2C(=O)O` (some centres undefined), the Potency result in experiment [1], in experiment [3], in experiment [4], in experiment [5], in experiment [7] and in experiment [8] was “inactive” in each case. Besides, the max activation in experiment [6] was -1.86%.

Take `Cc1cc(C(=O)NNCc2ccccc2)no1`: the Potency result in experiment [1], in experiment [3], in experiment [4], in experiment [5], in experiment [7] and in experiment [8] was “inactive” each time. In addition, in experiment [6], the max activation was -1.39%.
